Laboratory results reported in PubChem BioAssay (Tox21).
Inconclusive results are not listed. The source made the active and inactive calls. Unless noted, calls come from the whole dose curve; as a rule, active = well fitted curve in the direction sought with a large enough effect in the repeat runs; inconclusive = weak or mixed curves; inactive = no such curve, though single readings can be large; an effect the other way counts as inactive or inconclusive.

What was measured:
[1] = qHTS assay for small molecule agonists of the p53 signaling pathway (AID 651631; calls by dose curve; note: nearly all actives have a fitted effect of over 15% in size)
Summary of the method: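 HCT-116 p53RE-bla reporter line, 16 h compound treatment at 37 °C, then fluorescence after 2 h with B/G FRET substrate.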

[2] = qHTS assay for small molecules that induce genotoxicity in human embryonic kidney cells expressing luciferase-tagged ATAD5 (AID 651632); note: nearly all actives have a fitted effect of over 15% in size
Summary of the method: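 Concentration-response screen for ATAD5 upregulation in HEK293T luciferase reporter cells; 16 hr treatment at 37C, then luminescence after 30 min with Amplite at room temperature.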

[3] = qHTS assay for small molecule agonists of the p53 signaling pathway - cell viability (AID 651633; calls by dose curve;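 note: p53RE-bla HCT reporter cells with a stable beta-lactamase p53 reporter; series mostly up to about 83 µM; nearly all actives have a fitted effect of over 30% in size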)
Summary of the method: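 p53RE-bla cells were treated with compound for 16 hours at 37 C. Cytotoxicity was then measured as CellTiter-Glo luminescence after 30 min at room temperature.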

[4] = qHTS assay for small molecules that induce genotoxicity in human embryonic kidney cells expressing luciferase-tagged ATAD5 - cell viability (AID 651634; calls by dose curve; note: nearly all actives have a fitted effect of over 25% in size)
Summary of the method: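 15.5 hr compound or vehicle exposure of HEK293T cells expressing luciferase-tagged ATAD5 at 37C; live-cell protease activity is read by fluorescence after 30 min of CellTiter-Fluor.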

[5] = qHTS assay for small molecule disruptors of the mitochondrial membrane potential - cell viability (AID 720634; calls by dose curve;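 note: human HepG2 liver cancer cells; series mostly up to about 83 µM; nearly all actives have a fitted effect of over 20% in size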)
Summary of the method: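 In this qHTS format, HepG2 cells plated overnight were pinned with compound, incubated 1 hr, and assayed for ATP luminescence with CellTiter-Glo after m-MPI dye addition.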

[6] = qHTS assay for small molecule disruptors of the mitochondrial membrane potential (AID 720635)
Summary of the method: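 HepG2 cells exposed to compound 1 hr at 37C, then Mito-MPS dye 30 min. Ratio read of aggregate (540/590 nm) versus monomer (490/535 nm) fluorescence.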

[7] = qHTS assay to test for compound auto fluorescence at 535 nm (green) in HepG2 cells (AID 720675)
[8] = qHTS assay to test for compound auto fluorescence at 460 nm (blue) in HEK293 cells (AID 720678)
Summary of the method: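 Intrinsic compound fluorescence is recorded in live HEK293 cultures after overnight incubation at 37C, 5% CO2, using excitation 405 nm and emission 460 nm. Values are referenced to triamterene.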

[9] = qHTS assay to test for compound auto fluorescence at 590 nm (red) in HEK293 cells (AID 720679)
Summary of the method: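 Red autofluorescence, HEK293 cells: 2,000 cells/well; attach 4-5 hr 37C; add 23 nL cpd or DMSO; incubate o/n 37C 5% CO2; read Ex540/Em590; Rose Bengal sodium reference.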

[10] = qHTS assay to test for compound auto fluorescence at 535 nm (green) in HEK293 cells (AID 720680)
[11] = qHTS assay to test for compound auto fluorescence at 460 nm (blue) in HEK293 cell free culture (AID 720681)
Summary of the method: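 Compounds were added to cell-free DMEM with 10% FBS and fluorescence read directly. The blue channel used 405 nm excitation and 460 nm emission, with triamterene as the reference fluorophore.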

[12] = qHTS assay to test for compound auto fluorescence at 535 nm (green) in HEK293 cell free culture (AID 720682)
Summary of the method: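 Steps: dispense DMEM/10% FBS into empty wells; pin in compound or DMSO; measure fluorescence at 485/535 nm. Values are fluorescein equivalents.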

[13] = qHTS assay to test for compound auto fluorescence at 590 nm (red) in HepG2 cell free culture (AID 720684)
Summary of the method: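 Auto fluorescence equivalency versus Rose Bengal sodium, red channel Ex/Em 540/590 nm; compounds in cell-free MEM/10% FBS; DMSO vehicle control.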

[14] = qHTS assay to test for compound auto fluorescence at 460 nm (blue) in HepG2 cell free culture (AID 720685)
Summary of the method: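 Cell-free plates of MEM plus 10% FBS received 23 nL compound or DMSO vehicle; blue-channel (405/460 nm) intensity scored against triamterene as reference fluorophore.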

[15] = qHTS assay to test for compound auto fluorescence at 460 nm (blue) in HepG2 cells (AID 720687)
Summary of the method: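 HepG2 cells in MEM with 10% FBS, attached overnight at 37 C, were exposed to compound or DMSO for 1 hr at 37 C, 5% CO2. Blue fluorescence was read at 405/460 nm, with triamterene as reference fluorophore.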

[16] = target: Glucocorticoid receptor (Homo sapiens) (UniProt P04150); test: qHTS assay to identify small molecule agonists of the glucocorticoid receptor (GR) signaling pathway (AID 720691; active = well fitted activation curve with a large enough effect in the signal ratio in the repeat runs, not every such curve was filed as active; the % refers to the signal ratio)
Chain of Glucocorticoid receptor (Homo sapiens) (P04150 whole entry, looked up): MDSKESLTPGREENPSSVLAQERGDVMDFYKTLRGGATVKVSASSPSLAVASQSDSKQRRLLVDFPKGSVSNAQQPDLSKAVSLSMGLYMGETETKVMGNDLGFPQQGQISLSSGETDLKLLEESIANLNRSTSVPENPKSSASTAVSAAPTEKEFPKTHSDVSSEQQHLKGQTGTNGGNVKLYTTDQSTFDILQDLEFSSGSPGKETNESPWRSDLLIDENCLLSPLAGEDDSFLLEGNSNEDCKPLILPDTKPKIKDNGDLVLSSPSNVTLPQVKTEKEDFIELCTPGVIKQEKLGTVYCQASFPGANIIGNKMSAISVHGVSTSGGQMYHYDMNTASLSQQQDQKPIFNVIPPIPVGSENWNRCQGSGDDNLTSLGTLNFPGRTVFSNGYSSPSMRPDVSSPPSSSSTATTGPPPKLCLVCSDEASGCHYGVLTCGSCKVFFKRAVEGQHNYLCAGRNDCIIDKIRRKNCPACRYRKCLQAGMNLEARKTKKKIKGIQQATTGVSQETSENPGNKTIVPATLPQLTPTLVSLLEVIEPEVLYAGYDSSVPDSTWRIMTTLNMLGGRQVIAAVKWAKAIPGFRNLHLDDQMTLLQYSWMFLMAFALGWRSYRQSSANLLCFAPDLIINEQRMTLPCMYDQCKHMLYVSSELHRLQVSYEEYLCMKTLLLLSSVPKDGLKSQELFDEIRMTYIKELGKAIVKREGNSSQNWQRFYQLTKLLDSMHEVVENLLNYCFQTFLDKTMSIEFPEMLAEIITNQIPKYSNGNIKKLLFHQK
Summary of the method: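 Measures GR pathway activation through a GRE-beta-lactamase reporter stably integrated in HeLa cells, with 18 h compound treatment at 37 C and fluorescence detection using a FRET substrate.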

[17] = target: Glucocorticoid receptor (Homo sapiens) (UniProt P04150); test: qHTS assay to identify small molecule antagonists of the glucocorticoid receptor (GR) signaling pathway (AID 720692; active = well fitted inhibition curve with a large enough effect in the signal ratio in the repeat runs, not every such curve was filed as active; the % refers to the signal ratio)
Summary of the method: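 Tox21 10K library screened in concentration-response for blockade of dexamethasone (5 nM final)-induced GRE-bla reporter activity in HeLa cells; 18 h treatment, fluorescence read.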

[18] = qHTS assay to test for compound auto fluorescence at 590 nm (red) in HepG2 cells (AID 720674)
Summary of the method: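 Seeding: 2,000 HepG2 cells/well, MEM/10% FBS, overnight 37 C. Dosing: compound vs DMSO. Incubation: 1 hr, 37 C, 5% CO2. Read: fluorescence 540 ex/590 em, Rose Bengal sodium as red reference.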

[19] = qHTS assay to test for compound auto fluorescence at 590 nm (red) in HEK293 cell free culture (AID 720683)
Summary of the method: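 Cell-free wells of DMEM with 10% FBS received compound, and intrinsic fluorescence was read at excitation/emission 540/590 nm. Values expressed as equivalence to Rose Bengal sodium.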

[20] = qHTS assay to test for compound auto fluorescence at 535 nm (green) in HepG2 cell free culture (AID 720686)

Measured: Potency

CC(N)CCCC(C)(C)O (stereo not drawn)
not listed: [18] | [19] | [20]
inactive: all other assays above

C=CC/C=C/C
not listed: [6] | [7] | [11] | [16]
inactive: all other assays above

CC(C)Nc1ccccc1
not listed: [7] | [11] | [12]
inactive: all other assays above

O=[N+]([O-])c1c(Cl)cc(Cl)cc1Cl
not listed: [12] | [16] | [18] | [19]
inactive: all other assays above

CCCCOCCOC(=O)COc1ccc(Cl)cc1Cl
not listed: [6] | [7] | [17] | [20]
inactive: all other assays above

CCCCOCC(C)O (stereo not drawn)
not listed: [6] | [18] | [20]
inactive: all other assays above

C[C@@H](O)C(=O)O
not listed: [6] | [7] | [16] | [17]
inactive: all other assays above

CC1(C)[C@H]2CC[C@](C)(C2)[C@H]1O
not listed: [6] | [11] | [16] | [17] | [18]
inactive: all other assays above

CCCCCCCCCOC(=O)CCCCC(=O)OCCCCCCC
not listed: [5] | [6] | [7] | [17]
inactive: all other assays above

O=C(O)c1cc2ccccc2nc1C(=O)O
not listed: [4] | [6]
inactive: all other assays above

CCOc1cccc(N)c1
not listed: [5] | [14] | [16] | [17]
inactive: all other assays above

CC1CCc2c(N3CCC(O)CC3)c(F)cc3c(=O)c(C(=O)O)cn1c23 (stereo not drawn)
not listed: [4] | [6]
inactive: all other assays above

CC(=O)c1cc(C)oc1C
not listed: [5] | [6] | [7] | [17] | [19]
inactive: all other assays above

COC(=O)/C=C\C(=O)O
not listed: [5] | [17]
inactive: all other assays above

Nc1nnnn1-c1ccccc1
not listed: [4] | [14] | [19]
inactive: all other assays above
